This excerpt belongs to a sample that is enriched for hits.
ROC1-CUL1 inh: inhibitors of human ROC1-CUL1 ubiquitin ligase activity; in vitro K48 di-Ub FRET, acceptor:donor ratio, 45 min; AID 1347404, 2020; inhibition, % at 10 µM; E3 ubiquitin-protein ligase RBX1 (Homo sapiens) + Cullin-1 (Homo sapiens), P62877+Q13616; actives 0.6% (n = 140,000); in the data active = inhibition above about 25%
Target sequence (P62877 whole entry, looked up): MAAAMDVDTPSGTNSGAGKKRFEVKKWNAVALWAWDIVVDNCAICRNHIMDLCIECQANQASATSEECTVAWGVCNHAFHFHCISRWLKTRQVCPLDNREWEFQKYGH
Target sequence (Q13616 whole entry, looked up): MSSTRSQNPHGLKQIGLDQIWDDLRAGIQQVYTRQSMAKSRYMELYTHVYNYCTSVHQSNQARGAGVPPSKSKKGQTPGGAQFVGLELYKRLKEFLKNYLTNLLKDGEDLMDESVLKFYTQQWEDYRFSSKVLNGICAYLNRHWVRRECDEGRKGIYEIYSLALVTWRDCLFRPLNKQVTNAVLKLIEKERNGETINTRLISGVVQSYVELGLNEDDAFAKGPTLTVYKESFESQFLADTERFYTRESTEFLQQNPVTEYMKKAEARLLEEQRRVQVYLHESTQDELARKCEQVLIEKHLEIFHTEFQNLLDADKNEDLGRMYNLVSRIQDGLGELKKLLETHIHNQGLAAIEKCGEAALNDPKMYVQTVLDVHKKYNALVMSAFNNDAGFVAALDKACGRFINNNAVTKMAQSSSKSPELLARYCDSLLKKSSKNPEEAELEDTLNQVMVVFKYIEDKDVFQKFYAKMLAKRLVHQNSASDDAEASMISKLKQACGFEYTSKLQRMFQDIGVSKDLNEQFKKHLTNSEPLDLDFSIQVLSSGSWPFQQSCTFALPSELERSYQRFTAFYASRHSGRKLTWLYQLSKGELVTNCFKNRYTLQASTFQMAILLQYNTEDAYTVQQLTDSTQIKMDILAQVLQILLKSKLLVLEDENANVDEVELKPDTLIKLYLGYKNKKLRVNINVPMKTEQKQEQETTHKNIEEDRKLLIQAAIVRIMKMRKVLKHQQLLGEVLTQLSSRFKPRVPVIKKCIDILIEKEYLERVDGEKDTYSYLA
* marks the source's active call; other numbers are inactive results.

SMILES	ROC1-CUL1 inh
CCC(C)Sc1nc2c([nH]c3ccccc32)c(=O)n1C (stereo not given)	-1.0
O=C(c1ccc2c(c1)N(Cc1ccc(Cl)cc1)C(=O)c1ccccc1S2(=O)=O)N1CCCCCC1	-12.8
COc1cc(C=Nc2ccccc2Oc2cc(=O)n(C)c(=O)n2C)cc(I)c1O	-7.5
CCOc1cc(/C=C2\SC(=Nc3cccc(C(=O)O)c3)NC2=O)c(Br)cc1OCC(=O)Nc1ccc(C)cc1	96.9*
COc1ccccc1NC(=O)CSc1ncc2c(n1)-c1cc(Cl)ccc1N(C)S2(=O)=O	-8.1
CC(NC(=O)c1ccc(Br)cc1Br)c1ccccc1 (stereo not given)	13.9
Cc1ccc(C2C(C(=O)c3cc4ccccc4o3)C(=O)C(=O)N2c2nnc(SCc3cccc4ccccc34)s2)cc1 (stereo not given)	-9.3
O=C(CN1CCN(C2CCCCC2)C(=O)C1=O)Nc1ccc(Cl)cc1	-8.7
CC(/C=C1\SC(=S)N(CC(=O)O)C1=O)=C\c1ccccc1	-2.5
CC(=O)N(C)C1=C(N2CCCC2)C(=O)c2ccccc2C1=O	-6.0
CCCCCCCCCOc1ccc(C#CC(=O)O)cc1	98.8*
Cc1[nH]n(-c2ccccc2)c(=O)c1C(c1ccccc1O)c1c(C)[nH]n(-c2ccccc2)c1=O	-6.5
Cc1cc(C)nc(SCc2nc(=S)[nH][nH]2)n1	4.5
O=S(=O)(c1ccc(Br)s1)N(Cc1ccccc1)Cc1ccccc1	-0.3
CC1C(Cl)C2CCC(Cl)CC2S1(=O)=O (stereo not given)	10.4
CC1=NC(=O)NC(=O)C1Cc1ccccc1 (stereo not given)	6.3
Cc1cnc(C(=O)N2CCOc3ccc(C(O)C(c4ccccc4)c4ccccc4)cc3C2)cn1 (stereo not given)	-2.5
CC(C)Oc1c(-c2ccccc2)c(=O)c1=O	7.0
COc1cc(/C=C2\C(=O)N(c3ccc(Cl)cc3)N=C2C(F)(F)F)ccc1OC(=O)c1ccco1	-3.3
CC(Sc1nc(-c2ccccc2)c(-c2ccccc2)[nH]1)C(=O)O (stereo not given)	-3.4
Cc1ccc(-n2nnc(-c3nsc(NC(=O)c4ccc(C)c(C)c4)n3)c2C)cc1	-3.3
CC1=NN(c2ccccc2)C(=O)/C1=C(\C)c1ccc(-c2ccccc2)cc1	-10.5
COCCN(Cc1ccc(C)c(Br)c1)S(=O)(=O)c1ccc2[nH]c(=O)ccc2c1	-4.0
COc1cc(OC)c(NC(=O)Cn2ncn3c(cc4cc(C)ccc43)c2=O)cc1Cl	-4.3
C/C(=N\NC(=O)c1ccn(C)n1)c1ccco1	-6.9
SMILES	ROC1-CUL1 inh
COc1cccc(OC)c1OCCOCCN1CC(C)CC(C)C1 (stereo not given)	1.7
CCOc1cc(CNc2ccc(O)cc2)cc(Cl)c1OCc1ccccc1	10.2
Cc1ccc(N2NC(=O)/C(=C/c3ccc4c(c3)n(C)c(=O)n4C)C2=O)cc1Cl	7.8
CCOc1cc(/C=C2\C(=O)NN(c3ccccc3)C2=O)cc(Cl)c1OCc1c(Cl)cccc1Cl	86.0*
CCOC(=O)c1cc(-c2ccccc2)n(CCC(=O)Nc2cc(OCC)ccc2OCC)c1C	6.7
c1ccc2c(c1)cc(N1CCCC1)c1ccccc12	89.7*
CCOC(=O)c1nnc2c(-c3ccc(OC)cc3)c(C)nn2c1N	-0.5
CCOc1cc(/C=C2\C(=O)NN(c3ccccc3)C2=O)cc(Br)c1OCc1cccc(C)c1	2.1
O=C1NN(c2cccc(Cl)c2)C(=O)/C1=C/c1cccc(I)c1	9.2
CCOC(=O)c1[nH]c(C)c(CCC(=O)NCc2ccccc2)c1C	3.1
COc1cc(/C=C2\SC(=Nc3cccc(Br)c3)NC2=O)ccc1OCC(=O)O	29.7*
Nc1nc(Nc2cccc(Cl)c2)sc1C(=O)c1ccc(F)cc1	6.2
O=C1NN(c2cccc(F)c2)C(=O)/C1=C\c1ccccc1	-1.7
O=S(=O)(c1ccc(Cl)cc1)c1nc(-c2ccc(Cl)cc2Cl)oc1N1CCCCC1	5.0
O=C1C(=O)c2ccccc2/C1=C\c1cccs1	6.1
Cc1ccc(C(=O)O)cc1-c1ccc(CC2=NC(=O)N(c3ccc(Cl)cc3)C2=O)o1	50.2*
O=C(NCCC1=CCCCC1)c1ccc(-c2ccccc2)cc1	1.8
Cc1ccc(NC(=O)CSc2ncc(S(=O)(=O)c3ccc(C(C)C)cc3)c(=O)[nH]2)cc1C	-1.2
CC(/C=C1\SC(=S)N(c2cccc(C(=O)O)c2)C1=O)=C\c1ccccc1	65.9*
CCOc1ccc(S(=O)(=O)Nc2cc3c(C(=O)OC)c(COC)oc3c3ccccc23)cc1	3.7
CCOc1cccc(CNc2ccc(O)cc2)c1OCc1ccc(Cl)cc1Cl	53.4*
CN1CCN(C(=O)C2CCCCC2)CC1	2.3
Cc1cccc(OCc2nc(C#N)c(N3CC(C)OC(C)C3)o2)c1 (stereo not given)	5.7
O=C(CSc1ncccc1C(=O)O)c1ccc(O)c(O)c1	30.7*
COC(=O)c1ccc(C(=O)OC)c(NC(=O)c2ccc(Br)cc2)c1	-8.9
SMILES	ROC1-CUL1 inh
Cc1cc(/C=C2\C(=O)NN(c3ccccc3)C2=O)c(C)n1-c1ccc(Cl)c(Cl)c1	-0.5
Cc1cccc(N2NC(=O)/C(=C/c3ccc(-c4ccc(Cl)c(C(=O)O)c4)o3)C2=O)c1	2.7
CCCCN1C(=O)C(=Cc2ccco2)C(=O)N(CCCC)C1=S	98.9*
COc1ccc(/C=N/Nc2nc3c(s2)CCCC3)cc1	55.0*
C=CCOc1ccc2c(C)c(CC(C)C)c(=O)oc2c1	9.3
CCOc1cc(OCC)cc(C(=O)NC(=S)Nc2cc(NC(=O)CC)ccc2Cl)c1	-7.4
C=CCNC(=O)Cc1c2c(n(CCC)c1C)CC(C)(C)CC2=O	-11.1
COc1cc(/C=C2\C(=O)NN(c3ccccc3)C2=O)cc(Br)c1OCCCOc1cccc(C)c1	45.1*
O=C(O)c1cc(NC2(c3ccccc3)C(=O)c3ccccc3C2=O)ccc1Cl	-1.6
O=C1C(=Cc2ccc(-c3cc(Cl)ccc3Cl)o2)C(=O)N(c2ccccc2)C(=S)N1c1ccccc1	-11.1
COc1c(I)cc(I)cc1/C=C1/C(=O)NN(c2ccc(Br)cc2)C1=O	44.1*
CCOC(=O)c1ccc(NC(=O)CN2C(=O)S/C(=C/C(C)=C/c3ccccc3)C2=O)cc1	6.6
COc1ccc(C(=O)Oc2ccc(C(c3c(C)[nH][nH]c3=O)c3c(C)[nH][nH]c3=O)cc2OC)cc1	12.9
O=C1SC(SCc2ccccc2Cl)=N/C1=C\C=C\c1ccco1	88.1*
Cc1sc2nc(SCc3cccc(C(F)(F)F)c3)n(-c3ccccc3)c(=O)c2c1C	-7.1
O=S1(=O)CCCN1CCOc1ccccc1	-2.6
CCOC(=O)c1sc(SC)c(C#N)c1O	-2.4
Brc1ccc(-c2cn3ccncc3n2)cc1	29.1*
CCCCCCN1C(=O)C2=C(c3cc(O)cc(O)c3)N(CCCCCC)C(=O)C2=C1c1cc(O)cc(O)c1	46.0*
O=[N+]([O-])c1ccc(N=Cc2cc3c(cc2[N+](=O)[O-])OCO3)c(Br)c1	7.4
CCCN1C(=O)/C(=C\c2ccco2)C(=O)N(c2ccccc2)C1=S	-5.0
Brc1ccc(C#Cc2ccccc2)cc1	-2.6
COc1cc(/C=C2/C(=O)NN(c3ccc(C)cc3)C2=O)cc(Cl)c1OC	7.6
Cc1ccc(C)c(NC(=O)CSc2nnc(C)n3c2cc2occc23)c1	5.0
COCn1c2c(c3ccccc31)/C(=N\O)CCC21SCCS1	-2.3
